In PubChem BioAssay (Tox21):
Records with an inconclusive call do not appear. A call without a number means that no potency is given here. A number with no mark means an inactive call. Calls of active or inactive are those of the source. The call rests on the fitted dose curve; in most records, active means well fitted activation curve with a large enough effect in the repeat runs; inconclusive means weak or mixed curves; inactive means flat fitted curve, though single readings scatter.

assay: A CellTox Green Cytotoxicity Assay to monitor cytotoxicity in HEK293 cells - 16 hour (AID 1224888); settings: CellTox Green fluorescence; series mostly up to 76.8 µM; further: nearly all actives have a fitted effect of over 35% in size
Description: National Center for Advancing Translational Sciences [NCATS]
NIH Chemical Genomics Center [NCGC]
U.S. Environmental Protection Agency [EPA]
National Institutes of Environmental Health Sciences [NIEHS]
National Toxicology Program [NTP]
Cell-based models are critical for drug discovery. Determining the natural cytotoxic effects resulting from test compounds is an essential research activity. A CellTox Green Cytotoxicity Assay to monitor cytotoxicity in real time of continues cell culture during 40 hours of the compound treatment was used to screen Tox21 10K library compounds in Hek293 cells. CellTox Green Cytotoxicity Assay is a nonlytic, homogeneous, biofluorescent method to measure cytotoxicity in cell culture after experimental manipulation. The assay system uses a proprietary asymmetric cyanine dye that is excluded from viable cells but preferentially stains the dead cell's DNA. […] Viable cells produce no appreciable increases in fluorescence. Therefore, the fluorescence signal produced by the binding interaction with dead cell DNA is proportional to cytotoxicity.
The mixture of Hek293 cell suspension and reagents were dispensed at 600cells/6 ul/well in 1536-well tissue culture treated black solid bottom plates using a Multidrop dispenser. After the assay plates were incubated at a 37 C/5% CO2 incubator for 5 hours, 23 nL of compounds dissolved in DMSO, positive and negative controls was transferred to the assay plate by a pintool work station. The plates were incubated at 37 C for 40 hours. The fluorescence intensity were measured at 0h, 8h, 16h, 24h, 32h and 40h time points using ViewLux plate reader during compound treatment.

| Compound | Potency | activity change |
| --- | --- | --- |
| COc1cc(C[C@@H](C)N)c(OC)cc1C | inactive |  |
| COCC(=O)N(c1c(C)cccc1C)N1CCOC1=O | inactive |  |
| CC1=NNC(=O)N(/N=C/c2cccnc2)C1 | inactive |  |
| CC1CCCCC1NC(=O)Nc1ccccc1 (stereo not given) | inactive |  |
| CCOP(=S)(Oc1cnc(C(C)(C)C)nc1)OC(C)C (stereo not given) | inactive |  |
| c1cc[c]([Hg][c]2ccccc2)cc1 | inactive |  |
| CCCSP(=O)(OCC)Oc1ccc(Br)cc1Cl (stereo not given) | inactive |  |
| C[C@H]1CCC[C@H](O)CCCCCc2cc(O)cc(O)c2C(=O)O1 | inactive |  |
| CC(CCc1ccccc1)NC(C)C(O)c1ccc(O)cc1 (stereo not given) | inactive |  |
| CCCCOC(=O)c1ccccc1C(=O)O | inactive |  |
| CS(=O)(=O)c1cc(C(F)(F)F)ccc1C(=O)c1cnoc1C1CC1 | inactive |  |
| CC1=C(C(=O)O)N2C(=O)[C@@H](N)[C@H]2SC1 |  | -1.57% [at 15.8 µM, active compounds read high] |
| CSc1ccc(C(=O)C(C)(C)N2CCOCC2)cc1 | inactive |  |
| COC(=O)c1c(C(F)F)nc(C(F)(F)F)c(C2=NCCS2)c1CC(C)C | inactive |  |
| CCC(Cl)[N+](=O)[O-] (stereo not given) | inactive |  |
| COC(=O)C(C)Oc1ccc(Oc2ccc(Cl)cc2Cl)cc1 (stereo not given) | inactive |  |
| O=C(O)C(Br)CBr (stereo not given) | inactive |  |
| Cc1cc(C)nc(Nc2ccccc2)n1 | inactive |  |
| O=C(O)c1ccc2[nH]cc(CCCCN3CC=C(c4ccccc4)CC3)c2c1 | inactive |  |
| CC1CN1P(=O)(N1CC1C)N1CC1C (stereo not given) | inactive |  |

| Compound | Potency | activity change |
| --- | --- | --- |
| CNC(=O)Oc1cccc(C(C)C)c1 | inactive |  |
| CCCCc1ccc(O)cc1 | inactive |  |
| C#CCN1C(=O)COc2cc(F)c(N3C(=O)C4=C(CCCC4)C3=O)cc21 | inactive |  |
| O=[N+]([O-])c1cccc(O)c1 | inactive |  |
| CC(=O)C(Cl)Cl | inactive |  |
| CCCCC(=O)Cl | inactive |  |
| [As]#[In] | inactive |  |
| COC(=O)C(c1ccccc1)C1CCCCN1 (stereo not given) | inactive |  |
| COc1cccc2c1cc([N+](=O)[O-])c1c(C(=O)O)cc3c(c12)OCO3 | inactive |  |
| C=CC1CC=CCC1 (stereo not given) | inactive |  |
| N#CCNCC#N | inactive |  |
| CC(C)CC#N | inactive |  |
| Cc1ncc(CNC(=O)N(CCCl)N=O)c(N)n1 | inactive |  |
| O=C(Nc1ccccc1)c1ccccc1I | inactive |  |
| Fc1cc(Br)ccc1CBr | inactive |  |
| CCC(C)n1c(=O)[nH]c(C)c(Br)c1=O (stereo not given) | inactive |  |
| Clc1cccc(N2CCNCC2)c1 | inactive |  |
| Nc1c(Br)cc([N+](=O)[O-])cc1[N+](=O)[O-] | inactive |  |
| CC(Oc1ccc(Oc2ncc(C(F)(F)F)cc2Cl)cc1)C(=O)O (stereo not given) | inactive |  |
| NC(=O)c1cc([N+](=O)[O-])cc([N+](=O)[O-])c1 | inactive |  |
